# Source: article PMC7862700, “An all-to-all approach to the identification of sequence-specific readers for epigenetic DNA modifications on cytosine”
# Assays:
# Experiment in all cases: DAPPL (digital affinity profiling via proximity ligation, sequencing); 10 mM Tris-HCl pH 7.5, 50 mM NaCl, 1 mM DTT, 4% glycerol, room temperature, 30 min; GST-TFs on glutathione beads, 16-mer random dsDNA library, 0.1% formaldehyde crosslink after washing; high values mean tight binding
# Settings in all cases: protein: recombinant; tags: N-terminal GST; dsDNA, one strand shown
# [1] = biological target: T1, ETV2 (Homo sapiens, UniProt O00321 1-342)
# T1 sequence: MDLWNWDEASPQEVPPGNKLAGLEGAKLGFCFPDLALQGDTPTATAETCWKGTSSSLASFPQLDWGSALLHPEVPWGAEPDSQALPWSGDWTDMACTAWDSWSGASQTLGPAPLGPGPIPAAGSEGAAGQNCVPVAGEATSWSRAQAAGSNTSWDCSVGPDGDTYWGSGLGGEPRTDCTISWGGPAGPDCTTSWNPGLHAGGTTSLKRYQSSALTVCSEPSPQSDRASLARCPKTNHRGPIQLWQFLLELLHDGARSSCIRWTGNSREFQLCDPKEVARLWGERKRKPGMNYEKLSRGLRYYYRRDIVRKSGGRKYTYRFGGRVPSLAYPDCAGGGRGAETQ
# In short: (§1)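 Binding signal is each hexamer's read frequency for a factor divided by its frequency in the tag-only sample. The factors were GST-fused human transcription factors from yeast, captured on glutathione beads, DNA-barcoded and pooled with that sample. Pools were incubated with 200 nmole of a random double-stranded 16-mer DNA library in Tris/NaCl/DTT/glycerol buffer at room temperature for 30 min, then washed, crosslinked with 0.1% formaldehyde, proximity-ligated with BsaI/T4 ligase (1 h, 37 °C), PCR-amplified and sequenced on an Illumina NextSeq500.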
# [2] = biological target: CRX (Homo sapiens, UniProt O43186 1-299)
# Chain of CRX (O43186 whole entry): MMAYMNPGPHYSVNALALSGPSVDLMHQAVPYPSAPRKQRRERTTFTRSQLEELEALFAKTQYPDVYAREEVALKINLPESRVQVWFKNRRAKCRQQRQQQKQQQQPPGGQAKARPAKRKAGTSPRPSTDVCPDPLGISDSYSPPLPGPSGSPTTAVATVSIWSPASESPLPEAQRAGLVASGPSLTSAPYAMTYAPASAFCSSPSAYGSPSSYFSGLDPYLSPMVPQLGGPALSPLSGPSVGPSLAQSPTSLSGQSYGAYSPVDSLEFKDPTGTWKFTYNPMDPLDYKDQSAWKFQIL
# In short: as §1
# [3] = biological target: ETV1 (Homo sapiens, UniProt P50549 1-477)
# Chain of ETV1 (P50549 whole entry): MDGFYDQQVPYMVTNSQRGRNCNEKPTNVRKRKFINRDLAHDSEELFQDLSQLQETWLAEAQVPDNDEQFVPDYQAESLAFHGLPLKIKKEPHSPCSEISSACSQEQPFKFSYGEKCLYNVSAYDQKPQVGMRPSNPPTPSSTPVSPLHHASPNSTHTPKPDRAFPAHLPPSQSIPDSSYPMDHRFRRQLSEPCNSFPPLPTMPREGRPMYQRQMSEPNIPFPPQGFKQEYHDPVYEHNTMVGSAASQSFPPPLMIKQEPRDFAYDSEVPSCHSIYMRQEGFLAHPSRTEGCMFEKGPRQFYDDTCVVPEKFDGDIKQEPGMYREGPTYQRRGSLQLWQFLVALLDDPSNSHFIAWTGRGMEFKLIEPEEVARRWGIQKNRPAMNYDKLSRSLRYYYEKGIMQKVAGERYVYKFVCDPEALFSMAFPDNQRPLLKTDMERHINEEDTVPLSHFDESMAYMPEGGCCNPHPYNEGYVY
# In short: as §1
# [4] = biological target: T2, ERF (Homo sapiens, UniProt P50548 1-548)
# T2 sequence: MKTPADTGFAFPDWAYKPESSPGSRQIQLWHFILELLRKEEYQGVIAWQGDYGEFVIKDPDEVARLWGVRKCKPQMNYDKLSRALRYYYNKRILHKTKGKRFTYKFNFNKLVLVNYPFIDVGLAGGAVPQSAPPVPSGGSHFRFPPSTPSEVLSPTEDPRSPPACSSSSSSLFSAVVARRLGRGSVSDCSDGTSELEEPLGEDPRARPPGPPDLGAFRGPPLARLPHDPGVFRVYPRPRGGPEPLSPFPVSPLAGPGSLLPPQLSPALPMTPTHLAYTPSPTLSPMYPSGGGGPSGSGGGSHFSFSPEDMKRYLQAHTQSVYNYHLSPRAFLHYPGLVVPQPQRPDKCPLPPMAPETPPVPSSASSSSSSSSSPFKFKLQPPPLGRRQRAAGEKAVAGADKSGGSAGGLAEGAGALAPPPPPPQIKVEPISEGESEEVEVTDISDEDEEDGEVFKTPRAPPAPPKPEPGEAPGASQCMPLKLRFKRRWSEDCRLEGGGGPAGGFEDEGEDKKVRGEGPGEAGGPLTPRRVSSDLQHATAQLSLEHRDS
# In short: as §1
# [5] = biological target: T3, ETV3L (Homo sapiens, UniProt Q6ZN32 1-361)
# T3 sequence: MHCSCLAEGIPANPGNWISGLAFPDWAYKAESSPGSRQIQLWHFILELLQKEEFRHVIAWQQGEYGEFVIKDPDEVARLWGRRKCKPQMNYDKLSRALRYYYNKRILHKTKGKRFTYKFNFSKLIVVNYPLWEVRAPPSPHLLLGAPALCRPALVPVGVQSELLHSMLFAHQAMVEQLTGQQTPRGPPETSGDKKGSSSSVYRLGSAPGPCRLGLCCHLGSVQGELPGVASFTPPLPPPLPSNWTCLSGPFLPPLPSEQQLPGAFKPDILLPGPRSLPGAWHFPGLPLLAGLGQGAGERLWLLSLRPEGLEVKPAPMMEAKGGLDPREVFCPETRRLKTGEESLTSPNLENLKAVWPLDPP
# In short: as §1
# [6] = biological target: T4, SPDEF (Homo sapiens, UniProt O95238 1-335)
# T4 sequence: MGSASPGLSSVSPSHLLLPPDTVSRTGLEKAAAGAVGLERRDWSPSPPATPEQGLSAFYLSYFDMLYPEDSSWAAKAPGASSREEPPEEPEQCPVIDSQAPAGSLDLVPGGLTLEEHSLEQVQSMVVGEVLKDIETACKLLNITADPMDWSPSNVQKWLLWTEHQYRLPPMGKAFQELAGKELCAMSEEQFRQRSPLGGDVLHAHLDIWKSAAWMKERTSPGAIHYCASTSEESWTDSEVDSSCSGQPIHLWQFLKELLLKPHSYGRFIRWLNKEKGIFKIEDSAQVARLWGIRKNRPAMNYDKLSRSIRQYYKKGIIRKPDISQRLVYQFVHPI
# In short: as §1
# [7] = biological target: T5, ETV7 (Homo sapiens, UniProt Q9Y603 1-341)
# T5 sequence: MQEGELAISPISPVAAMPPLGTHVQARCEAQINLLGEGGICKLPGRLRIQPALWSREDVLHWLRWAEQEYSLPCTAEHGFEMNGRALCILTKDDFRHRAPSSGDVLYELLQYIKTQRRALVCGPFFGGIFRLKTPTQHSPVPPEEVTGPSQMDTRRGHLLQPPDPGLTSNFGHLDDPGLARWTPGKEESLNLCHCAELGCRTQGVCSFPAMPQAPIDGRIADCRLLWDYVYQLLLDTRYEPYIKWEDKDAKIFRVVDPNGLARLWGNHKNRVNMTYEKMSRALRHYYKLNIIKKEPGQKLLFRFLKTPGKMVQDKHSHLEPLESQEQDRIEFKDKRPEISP
# In short: as §1
# [8] = biological target: T6, ETV3 (Homo sapiens, UniProt P41162-2 1-143)
# T6 sequence: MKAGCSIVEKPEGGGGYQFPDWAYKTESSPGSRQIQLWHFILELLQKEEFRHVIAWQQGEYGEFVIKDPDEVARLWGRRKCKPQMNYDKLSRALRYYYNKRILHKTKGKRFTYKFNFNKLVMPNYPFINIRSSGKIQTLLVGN
# In short: as §1
# [9] = biological target: ETV6 (Homo sapiens, UniProt P41212 1-452)
# Chain of ETV6 (P41212 whole entry): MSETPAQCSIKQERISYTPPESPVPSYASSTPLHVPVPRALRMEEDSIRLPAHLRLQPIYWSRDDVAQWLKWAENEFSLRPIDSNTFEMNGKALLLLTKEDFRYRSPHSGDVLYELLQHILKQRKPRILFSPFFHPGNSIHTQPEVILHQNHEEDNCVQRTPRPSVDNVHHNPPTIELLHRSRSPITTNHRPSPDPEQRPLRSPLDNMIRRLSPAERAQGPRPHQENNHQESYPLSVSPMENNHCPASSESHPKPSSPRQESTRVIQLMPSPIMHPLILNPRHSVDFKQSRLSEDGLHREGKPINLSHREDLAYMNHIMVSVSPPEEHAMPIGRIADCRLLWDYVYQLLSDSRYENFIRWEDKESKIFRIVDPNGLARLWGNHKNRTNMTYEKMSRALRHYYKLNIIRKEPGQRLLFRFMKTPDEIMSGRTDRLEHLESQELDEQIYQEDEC
# In short: as §1
sequence,measurement,setting,value
AGAACA,binding signal,[1],"1.03 fold enrichment (6-mer frequency, TF over GST control)"
same,binding signal,[2],"1.22 fold enrichment (6-mer frequency, TF over GST control)"
same,binding signal,[3],"1.02 fold enrichment (6-mer frequency, TF over GST control)"
same,binding signal,[4],"1.07 fold enrichment (6-mer frequency, TF over GST control)"
same,binding signal,[5],"1.01 fold enrichment (6-mer frequency, TF over GST control)"
same,binding signal,[6],"1.03 fold enrichment (6-mer frequency, TF over GST control)"
same,binding signal,[7],"1.07 fold enrichment (6-mer frequency, TF over GST control)"
same,binding signal,[8],"1.07 fold enrichment (6-mer frequency, TF over GST control)"
same,binding signal,[9],"1.08 fold enrichment (6-mer frequency, TF over GST control)"
